“And” between values parts separate entries of the source, which are not always exact repeats. Equal values may be shown once. This is part of a sample that, as a whole, favours compounds with a hit. Of some 83,000 tested, about 20% had one in any assay.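 In brief: 96-well plates, 48 h treatment, single concentration, percent growth endpoint.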 The source made the active and inactive calls. Rule for the calls: active = growth percent below 10; inactive = the rest.
Tested on: MDA-MB-468 breast
Assay: NCI-60 one-dose screen, 48 h (100 = growth as untreated, 0 = no growth, -100 = all killed)
Details: 10 µM unless noted

Row | Structure (SMILES) | growth
1 | CCN(CC)CCn1c(=N)n(CC(O)c2ccc(Cl)c(Cl)c2)c2ccccc21 (stereo not given) | 21% (inactive)
2 | CCc1nnc(CNc2ccc(Cl)cc2)o1 | 114% (inactive)
3 | CCOC(=O)c1cnn(CC(C)O)c1NC(=O)NCc1cccc(F)c1 (stereo not given) | 105% (inactive)
4 | COC(=O)/C=C1/SC(=Nc2ccc(C)cc2)N(CCc2c[nH]c3ccc(O)cc23)C1=O | 48% (inactive)
5 | O=C(Nc1ccccc1N1CCCC1=O)c1oc2ccc(F)cc2c1-c1cnn(-c2ccccc2)c1 | 51.1% [50 µM] (inactive)
6 | N#Cc1c(-c2ccccc2)nc(SCC(=O)N2CCOCC2)[nH]c1=O | 108% (inactive)
7 | CSc1nc2c(c(=O)n1C)C1(C(=O)N(Cc3ccccc3)c3ccccc31)c1c(nc(SC)n(C)c1=O)N2 | 86% (inactive)
8 | Cc1ccc(S(=O)(=O)n2cc(-c3csc(-c4cn(C)c5ncccc45)n3)c3ccccc32)cc1 | 38.6% (inactive)
9 | COc1ccc(C(O)c2cc3c(N)c(C(=O)Nc4ccc(Br)cc4)sc3nc2C)cc1 (stereo not given) | -0.733% (active)
10 | CCCCCCCCCCCCCCCCCCOc1ccccc1CC(=O)NCC[N+]1(C)CCCCC1 | 7.37% (active)
11 | CC(C)Sc1nc(Nc2ccc(S(N)(=O)=O)cc2)c(C#N)c(-c2ccc(F)cc2)n1 | 92.7% (inactive)
12 | Cc1ncc(-c2ccoc2)c(NC2CCCCCC2)n1 | 105% (inactive)
13 | Oc1c(-c2cc(C(F)(F)F)[nH]n2)cc(Cl)c(OCc2ccc(Cl)cc2)c1-c1ccc(Cl)c(C(F)(F)F)c1 | -21.4% (active)
14 | COc1ccc(-n2cnc3c(sc4ncc(Cl)cc43)c2=O)cc1 | 93.1% (inactive)
15 | O=C(O)CC(Cl)C(Cl)CC(=O)O (stereo not given) | 114% (inactive)
16 | Nc1[nH][nH]c(=O)c1N=Nc1ccccc1 | 105% (inactive) and 98.5% (inactive)
17 | CCOC(=O)Nc1ccc(C(=O)/C=C/c2ccccc2)cc1 | 94% (inactive)
18 | OCCCCc1nccc2c1[nH]c1ccccc12 | 92.9% (inactive)
19 | Cc1ccc(Cc2cnc(NC(=O)CN3C(=O)/C(=C\c4ccccc4)SC3=S)s2)cc1 | 105% (inactive)
20 | N=C(N)c1ccc(OCCCCCCCCCCOc2ccc(C(=N)N)cc2)cc1 | -75.6% (active)

Row | Structure (SMILES) | growth
21 | CC(Cc1ccco1)C(=O)NC(N)=O (stereo not given) | 95.7% (inactive)
22 | OC(CN1CCCC2CCCCC21)c1cc2ccccc2c2ccccc12 (stereo not given) | -24.4% (active)
23 | COc1cc(/C=C2\CCC/C(=C\c3cc(CN4CCOCC4)c(O)c(OC)c3)C2=O)cc(CN2CCOCC2)c1O | 31.5% (inactive)
24 | CCN=C1C=CC(=C(c2ccc(N(C)C)cc2)c2ccc(N(C)C)cc2)c2ccccc21 | -26.8% (active)
25 | O=C(CSC1CCc2ccccc21)N/N=C/c1ccccc1O (stereo not given) | 33.9% (inactive)
26 | NC(=O)CN1C(=O)c2ccccc2C1=O | 107% (inactive)
27 | COc1cc2c(cc1-c1c(C)noc1C)ncc1nc(C3CCOCC3)n([C@@H](C)COC(F)F)c12 | 47.5% (inactive)
28 | O=C1/C(=C/c2ccc([N+](=O)[O-])cc2)SC(=Nc2ccccc2)N1Nc1ccccc1 | 87.8% (inactive)
29 | CCCCc1ccc(NC(=O)C(F)(F)F)cc1 | 109% (inactive)
30 | Cc1cc(NCc2cc(Nc3ccnc4cc(Cl)ccc34)ccc2F)nc(N2CCN(C)CC2)n1 | -45.9% (active)
31 | CN(C)Cc1ccc(C(=O)Nc2ccc3ncnc(Nc4ccc(Oc5cccc(F)c5)c(Cl)c4)c3c2)cc1 | -63% (active)
32 | COc1ncc(-c2ccc3ncnc(Nc4cccc(Cl)c4)c3c2)cc1NS(=O)(=O)CCN1CCOCC1 | -52.8% (active)
33 | O=C1CC(c2cccc(-c3cccnc3)c2)=Nc2ccc(Br)cc2N1 | 10.5% (inactive)
34 | NC1=NC(=O)C(c2ccccc2)(c2ccccc2)S1 | 111% (inactive)
35 | COc1ccc(/C=C2\COc3ccc(O)cc3C2=O)c(OC)c1OC | 48.8% (inactive)
36 | N#Cc1ccc(NC(=O)Nc2nc3ccc(OC(F)(F)F)cc3s2)cc1 | -2.64% (active)
37 | NC(=Nc1ccccc1)SCCCCSC(N)=Nc1ccccc1 | 82.6% (inactive)
38 | O=C(Nc1ccc(N2CCNCC2)cc1)c1[nH]ncc1Nc1cc(C2CC2)ncn1 | 49.2% (inactive)
39 | C=C(C)[C@@H]1CC[C@]2(C(=O)NCCCN)CC[C@]3(C)[C@H](CC[C@@H]4[C@@]5(C)CC[C@H](O)C(C)(C)[C@@H]5CC[C@]43C)[C@@H]12 | -19.9% [100 µM] (active)
40 | CC(=O)N1CCN(c2ccc(OCC3CO[C@](Cn4ccnc4)(c4ccc(Cl)cc4Cl)O3)cc2)CC1 (stereo not given in full) | 26.5% (inactive)

Source: PubChem BioAssay (NCI)
